The source of these data is PubChem BioAssay.

Structures are written as SMILES.

This test in a line: HepG2 liver cancer cell viability effects, profiling panel, resazurin fluorescence, 24 h, PK04 Diversity Set (AID 1172). Note: test concentration not given here. The settings on record: higher = more signal. For orientation: Alamar Blue is a resazurin reagent that responds to reducing activity.
`CC1(C)[C@@H]2CC(C(O)C3C=CC4C(=O)N(c5ccccc5)C(=O)C4N3Nc3ccccc3F)=C[C@@H]1C2` (some centres not stated) gave a z-score of 1.48.

For `[N-]=[N+]=NCc1ccccc1[C@H]1OC(c2ccc(OCCCO)cc2)=N[C@@]1(Cc1ccccc1N=[N+]=[N-])C(=O)N1CCCCC1`, the z-score was -0.585.

For `CC(C)N1CC=CC23O[C@@H]4C=CCOC(=O)[C@@H]4[C@H]2C(=O)N(CCCCCCO)[C@@H]3C1=O` (some centres not stated), the z-score was 0.821.

As for `CN1C(=O)C2C=CC(C(O)C3CCCCC3)N(N(c3ccccc3)c3ccccc3)C2C1=O` (configuration not stated), the z-score is -0.11.

`CC(C)(C)OC(=O)CC[C@]1(C(=O)O)COC(c2ccc(OCCCO)cc2)=N1` gave a z-score of 0.265.

The compound `O=C1O[C@H](c2ccccc2)[C@H](c2ccccc2)N2[C@H]1[C@@H](C(=O)N1CCN(c3ncccn3)CC1)[C@]1(C(=O)Nc3ccc(C#CCCO)cc31)[C@H]2c1ccc(OCCO)cc1` gave a z-score of 0.956.

Compound `CN1C(=O)C2C=CC(C(O)c3cccc4ccccc34)N(NC(=O)OC(C)(C)C)C2C1=O` (configuration not stated) gave a z-score of -1.12.
